# Data published in publication PMC7862700, “An all-to-all approach to the identification of sequence-specific readers for epigenetic DNA modifications on cytosine”.
# Legend:
# Assay in all cases: DAPPL (digital affinity profiling via proximity ligation, sequencing); 10 mM Tris-HCl pH 7.5, 50 mM NaCl, 1 mM DTT, 4% glycerol, room temperature, 30 min; GST-TFs on glutathione beads, 16-mer random dsDNA library, 0.1% formaldehyde crosslink after washing; high values mean tight binding
# FEV = molecular target: T1, FEV (Homo sapiens, UniProt Q99581 1-238); conditions: protein: recombinant; tags: N-terminal GST; dsDNA, one strand shown
# T1 sequence: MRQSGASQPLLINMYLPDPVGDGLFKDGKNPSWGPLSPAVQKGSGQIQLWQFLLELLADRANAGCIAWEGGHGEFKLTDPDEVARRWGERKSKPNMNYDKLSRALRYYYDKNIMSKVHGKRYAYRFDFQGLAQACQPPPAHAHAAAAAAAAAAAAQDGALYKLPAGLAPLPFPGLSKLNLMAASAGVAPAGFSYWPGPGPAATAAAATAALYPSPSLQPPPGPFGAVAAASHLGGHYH
# Method in brief: (§1)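 Human transcription factors were made in yeast as GST fusions, captured on glutathione beads and barcoded with DNA. With a tag-only sample included, the pool was incubated with 200 nmole of a random double-stranded 16-mer DNA library in Tris/NaCl/DTT/glycerol buffer at room temperature for 30 min, then crosslinked with 0.1% formaldehyde after washing, ligated by proximity, amplified and sequenced. For binding signal, each hexamer's read frequency for a factor is divided by its frequency for the tag-only sample.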
# ETV5 = ETV5 (Homo sapiens, UniProt P41161 1-510); conditions: protein: recombinant; tags: N-terminal GST; dsDNA, one strand shown
# Method in brief: as §1
# HSF1 = HSF1 (Homo sapiens, UniProt Q00613 1-529); conditions: protein: recombinant; tags: N-terminal GST; chain copies: 3; dsDNA, one strand shown
# Method in brief: as §1
# SPIC = molecular target: T2, SPIC (Homo sapiens, UniProt Q8N5J4 1-248); conditions: protein: recombinant; tags: N-terminal GST; dsDNA, one strand shown
# T2 sequence: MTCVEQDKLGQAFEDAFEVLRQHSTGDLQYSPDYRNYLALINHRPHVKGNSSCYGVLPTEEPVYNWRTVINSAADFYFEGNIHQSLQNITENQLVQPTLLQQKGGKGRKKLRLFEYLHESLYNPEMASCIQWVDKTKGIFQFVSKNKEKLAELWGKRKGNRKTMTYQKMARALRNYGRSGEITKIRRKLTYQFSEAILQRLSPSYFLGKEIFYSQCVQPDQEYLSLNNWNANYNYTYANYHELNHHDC
# Method in brief: as §1
# ELF4 = ELF4 (Homo sapiens, UniProt Q99607 1-663); conditions: protein: recombinant; tags: N-terminal GST; dsDNA, one strand shown
# Method in brief: as §1
# ELK4 = molecular target: T3, ELK4 (Homo sapiens, UniProt P28324-2 1-405); conditions: protein: recombinant; tags: N-terminal GST; dsDNA, one strand shown
# T3 sequence: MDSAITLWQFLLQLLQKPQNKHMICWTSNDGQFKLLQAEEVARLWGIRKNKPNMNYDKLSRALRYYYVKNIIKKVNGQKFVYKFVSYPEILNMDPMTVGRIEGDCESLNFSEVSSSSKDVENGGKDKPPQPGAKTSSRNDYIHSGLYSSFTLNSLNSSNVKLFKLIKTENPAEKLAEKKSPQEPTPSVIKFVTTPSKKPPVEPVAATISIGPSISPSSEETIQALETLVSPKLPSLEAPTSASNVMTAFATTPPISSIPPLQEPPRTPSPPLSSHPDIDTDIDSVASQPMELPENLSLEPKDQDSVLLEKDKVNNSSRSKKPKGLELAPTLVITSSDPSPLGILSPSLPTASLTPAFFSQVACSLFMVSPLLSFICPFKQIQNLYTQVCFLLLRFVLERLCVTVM
# Method in brief: as §1
# ETV2 = molecular target: T4, ETV2 (Homo sapiens, UniProt O00321 1-342); conditions: protein: recombinant; tags: N-terminal GST; dsDNA, one strand shown
# T4 sequence: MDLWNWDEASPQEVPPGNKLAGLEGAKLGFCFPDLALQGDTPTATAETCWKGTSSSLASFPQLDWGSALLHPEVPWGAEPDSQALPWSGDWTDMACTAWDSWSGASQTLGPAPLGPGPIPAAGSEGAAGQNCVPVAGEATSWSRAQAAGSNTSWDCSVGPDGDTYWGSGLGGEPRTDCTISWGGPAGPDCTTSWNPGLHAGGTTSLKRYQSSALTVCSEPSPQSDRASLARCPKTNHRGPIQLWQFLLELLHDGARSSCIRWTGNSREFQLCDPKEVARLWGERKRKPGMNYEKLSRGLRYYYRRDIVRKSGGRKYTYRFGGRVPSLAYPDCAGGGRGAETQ
# Method in brief: as §1
# ELF3 = molecular target: T5, ELF3 (Homo sapiens, UniProt P78545 1-371); conditions: protein: recombinant; tags: N-terminal GST; dsDNA, one strand shown
# T5 sequence: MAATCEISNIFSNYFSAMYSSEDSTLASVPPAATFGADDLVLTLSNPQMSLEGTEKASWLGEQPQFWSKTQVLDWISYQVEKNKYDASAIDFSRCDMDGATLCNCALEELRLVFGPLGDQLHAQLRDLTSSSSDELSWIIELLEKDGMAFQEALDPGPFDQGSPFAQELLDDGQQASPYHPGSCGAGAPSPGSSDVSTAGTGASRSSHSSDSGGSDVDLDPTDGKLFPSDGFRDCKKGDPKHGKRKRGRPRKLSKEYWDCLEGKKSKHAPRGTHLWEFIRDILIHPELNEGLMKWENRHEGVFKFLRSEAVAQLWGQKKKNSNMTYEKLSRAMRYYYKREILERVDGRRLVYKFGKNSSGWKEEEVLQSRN
# Method in brief: as §1
# CRX = CRX (Homo sapiens, UniProt O43186 1-299); conditions: protein: recombinant; tags: N-terminal GST; dsDNA, one strand shown
# Method in brief: as §1
# ETV1 = ETV1 (Homo sapiens, UniProt P50549 1-477); conditions: protein: recombinant; tags: N-terminal GST; dsDNA, one strand shown
# Method in brief: as §1
# ERF = molecular target: T6, ERF (Homo sapiens, UniProt P50548 1-548); conditions: protein: recombinant; tags: N-terminal GST; dsDNA, one strand shown
# T6 sequence: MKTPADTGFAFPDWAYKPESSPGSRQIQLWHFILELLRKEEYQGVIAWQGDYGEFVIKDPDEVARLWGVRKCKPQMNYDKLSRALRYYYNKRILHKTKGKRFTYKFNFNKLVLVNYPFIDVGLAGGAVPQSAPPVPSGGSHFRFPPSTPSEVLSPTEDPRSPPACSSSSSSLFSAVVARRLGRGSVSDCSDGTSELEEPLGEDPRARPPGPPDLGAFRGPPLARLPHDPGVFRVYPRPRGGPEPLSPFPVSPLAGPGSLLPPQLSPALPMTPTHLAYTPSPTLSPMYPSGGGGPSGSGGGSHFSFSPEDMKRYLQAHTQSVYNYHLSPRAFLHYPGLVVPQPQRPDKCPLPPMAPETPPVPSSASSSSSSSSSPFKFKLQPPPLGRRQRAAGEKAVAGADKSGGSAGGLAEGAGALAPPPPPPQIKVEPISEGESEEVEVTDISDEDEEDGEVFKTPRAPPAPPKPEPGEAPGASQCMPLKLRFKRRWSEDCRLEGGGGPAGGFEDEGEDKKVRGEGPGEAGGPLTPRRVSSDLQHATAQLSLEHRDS
# Method in brief: as §1
# ETV3L = molecular target: T7, ETV3L (Homo sapiens, UniProt Q6ZN32 1-361); conditions: protein: recombinant; tags: N-terminal GST; dsDNA, one strand shown
# T7 sequence: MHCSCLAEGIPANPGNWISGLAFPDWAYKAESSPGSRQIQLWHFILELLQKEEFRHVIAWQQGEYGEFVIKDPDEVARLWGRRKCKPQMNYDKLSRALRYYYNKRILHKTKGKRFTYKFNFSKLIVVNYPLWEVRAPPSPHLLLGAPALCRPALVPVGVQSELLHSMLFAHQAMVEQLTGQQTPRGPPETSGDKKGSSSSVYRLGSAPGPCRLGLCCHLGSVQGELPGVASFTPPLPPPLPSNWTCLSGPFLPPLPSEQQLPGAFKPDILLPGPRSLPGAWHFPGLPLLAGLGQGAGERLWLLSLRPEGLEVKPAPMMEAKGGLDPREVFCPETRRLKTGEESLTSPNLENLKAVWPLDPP
# Method in brief: as §1
# ETS2 = molecular target: T8, ETS2 (Homo sapiens, UniProt P15036 1-469); conditions: protein: recombinant; tags: N-terminal GST; dsDNA, one strand shown
# T8 sequence: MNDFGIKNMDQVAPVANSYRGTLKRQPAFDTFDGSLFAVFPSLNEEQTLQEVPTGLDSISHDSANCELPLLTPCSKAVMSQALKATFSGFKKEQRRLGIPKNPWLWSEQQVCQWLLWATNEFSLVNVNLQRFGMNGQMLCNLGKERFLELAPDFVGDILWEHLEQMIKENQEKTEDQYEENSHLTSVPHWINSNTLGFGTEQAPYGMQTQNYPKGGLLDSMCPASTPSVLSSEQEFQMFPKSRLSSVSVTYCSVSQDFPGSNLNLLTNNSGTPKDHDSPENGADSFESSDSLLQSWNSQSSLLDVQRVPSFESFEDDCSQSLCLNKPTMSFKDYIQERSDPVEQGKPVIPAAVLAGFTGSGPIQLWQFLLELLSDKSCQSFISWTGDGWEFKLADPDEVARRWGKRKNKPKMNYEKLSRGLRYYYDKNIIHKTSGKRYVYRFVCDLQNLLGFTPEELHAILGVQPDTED
# Method in brief: as §1
# SPDEF = molecular target: T9, SPDEF (Homo sapiens, UniProt O95238 1-335); conditions: protein: recombinant; tags: N-terminal GST; dsDNA, one strand shown
# T9 sequence: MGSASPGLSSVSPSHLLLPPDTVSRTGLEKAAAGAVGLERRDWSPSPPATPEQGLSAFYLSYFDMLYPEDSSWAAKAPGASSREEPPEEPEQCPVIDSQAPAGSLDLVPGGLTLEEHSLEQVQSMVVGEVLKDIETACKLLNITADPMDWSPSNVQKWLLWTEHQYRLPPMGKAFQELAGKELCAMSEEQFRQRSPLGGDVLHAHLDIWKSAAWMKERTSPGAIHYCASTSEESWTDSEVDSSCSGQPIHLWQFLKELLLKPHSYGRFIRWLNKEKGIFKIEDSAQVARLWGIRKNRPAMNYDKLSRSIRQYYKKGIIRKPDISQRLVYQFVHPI
# Method in brief: as §1
# ETV7 = molecular target: T10, ETV7 (Homo sapiens, UniProt Q9Y603 1-341); conditions: protein: recombinant; tags: N-terminal GST; dsDNA, one strand shown
# T10 sequence: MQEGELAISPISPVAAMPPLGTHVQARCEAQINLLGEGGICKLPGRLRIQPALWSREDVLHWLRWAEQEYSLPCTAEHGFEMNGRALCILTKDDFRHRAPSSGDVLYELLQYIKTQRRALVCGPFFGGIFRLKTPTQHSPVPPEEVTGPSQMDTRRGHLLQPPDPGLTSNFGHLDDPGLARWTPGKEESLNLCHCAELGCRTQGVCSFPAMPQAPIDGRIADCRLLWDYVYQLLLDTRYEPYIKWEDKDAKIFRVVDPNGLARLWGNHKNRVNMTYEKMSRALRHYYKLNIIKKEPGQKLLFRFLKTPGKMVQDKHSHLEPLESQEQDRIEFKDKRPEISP
# Method in brief: as §1
# ELF5 = molecular target: T11, ELF5 (Homo sapiens, UniProt Q9UKW6-2 1-255); conditions: protein: recombinant; tags: N-terminal GST; dsDNA, one strand shown
# T11 sequence: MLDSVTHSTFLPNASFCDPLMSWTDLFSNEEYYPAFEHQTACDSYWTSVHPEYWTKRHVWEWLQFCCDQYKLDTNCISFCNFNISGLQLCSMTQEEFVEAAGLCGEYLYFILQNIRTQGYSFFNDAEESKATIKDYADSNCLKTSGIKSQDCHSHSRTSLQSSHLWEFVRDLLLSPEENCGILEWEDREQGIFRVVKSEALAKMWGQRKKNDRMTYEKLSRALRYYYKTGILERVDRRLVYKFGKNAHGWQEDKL
# Method in brief: as §1
# ETV3 = molecular target: T12, ETV3 (Homo sapiens, UniProt P41162-2 1-143); conditions: protein: recombinant; tags: N-terminal GST; dsDNA, one strand shown
# T12 sequence: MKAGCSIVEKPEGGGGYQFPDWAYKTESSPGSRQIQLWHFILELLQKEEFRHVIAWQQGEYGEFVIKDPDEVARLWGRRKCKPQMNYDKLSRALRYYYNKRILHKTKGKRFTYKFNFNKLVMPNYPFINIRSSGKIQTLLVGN
# Method in brief: as §1
# ETV6 = ETV6 (Homo sapiens, UniProt P41212 1-452); conditions: protein: recombinant; tags: N-terminal GST; dsDNA, one strand shown
# Method in brief: as §1
# ELF4, sequence (Q99607 whole entry): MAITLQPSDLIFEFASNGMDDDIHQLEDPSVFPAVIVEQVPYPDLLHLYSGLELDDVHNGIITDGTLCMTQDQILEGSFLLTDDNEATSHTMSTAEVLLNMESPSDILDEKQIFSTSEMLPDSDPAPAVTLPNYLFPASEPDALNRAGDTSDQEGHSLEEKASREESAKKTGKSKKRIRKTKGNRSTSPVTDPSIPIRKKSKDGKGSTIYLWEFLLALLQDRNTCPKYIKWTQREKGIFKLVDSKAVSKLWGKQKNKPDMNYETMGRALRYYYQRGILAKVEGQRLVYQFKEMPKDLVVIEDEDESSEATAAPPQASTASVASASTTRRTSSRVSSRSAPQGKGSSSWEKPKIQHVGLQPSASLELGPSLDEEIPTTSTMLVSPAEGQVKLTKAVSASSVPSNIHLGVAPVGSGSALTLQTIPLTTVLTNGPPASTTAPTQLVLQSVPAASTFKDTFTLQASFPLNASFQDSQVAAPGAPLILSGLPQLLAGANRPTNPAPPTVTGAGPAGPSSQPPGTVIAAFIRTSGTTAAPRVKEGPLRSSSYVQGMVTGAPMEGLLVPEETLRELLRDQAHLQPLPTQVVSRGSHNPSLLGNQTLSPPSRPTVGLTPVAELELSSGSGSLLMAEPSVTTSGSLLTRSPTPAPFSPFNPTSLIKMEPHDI
# ETV6, sequence (P41212 whole entry): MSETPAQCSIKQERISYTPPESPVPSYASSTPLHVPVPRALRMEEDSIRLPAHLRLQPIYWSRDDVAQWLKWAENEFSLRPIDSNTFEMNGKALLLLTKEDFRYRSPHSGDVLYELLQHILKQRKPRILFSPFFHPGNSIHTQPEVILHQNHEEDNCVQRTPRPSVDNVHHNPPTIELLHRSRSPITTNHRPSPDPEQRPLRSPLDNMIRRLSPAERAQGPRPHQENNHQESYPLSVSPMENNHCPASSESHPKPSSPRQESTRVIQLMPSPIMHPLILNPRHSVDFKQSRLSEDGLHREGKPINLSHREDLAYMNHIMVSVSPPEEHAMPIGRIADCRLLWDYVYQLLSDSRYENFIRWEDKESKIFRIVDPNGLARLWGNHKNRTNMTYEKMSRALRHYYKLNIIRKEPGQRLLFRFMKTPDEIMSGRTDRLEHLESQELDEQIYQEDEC
# HSF1, sequence (Q00613 whole entry): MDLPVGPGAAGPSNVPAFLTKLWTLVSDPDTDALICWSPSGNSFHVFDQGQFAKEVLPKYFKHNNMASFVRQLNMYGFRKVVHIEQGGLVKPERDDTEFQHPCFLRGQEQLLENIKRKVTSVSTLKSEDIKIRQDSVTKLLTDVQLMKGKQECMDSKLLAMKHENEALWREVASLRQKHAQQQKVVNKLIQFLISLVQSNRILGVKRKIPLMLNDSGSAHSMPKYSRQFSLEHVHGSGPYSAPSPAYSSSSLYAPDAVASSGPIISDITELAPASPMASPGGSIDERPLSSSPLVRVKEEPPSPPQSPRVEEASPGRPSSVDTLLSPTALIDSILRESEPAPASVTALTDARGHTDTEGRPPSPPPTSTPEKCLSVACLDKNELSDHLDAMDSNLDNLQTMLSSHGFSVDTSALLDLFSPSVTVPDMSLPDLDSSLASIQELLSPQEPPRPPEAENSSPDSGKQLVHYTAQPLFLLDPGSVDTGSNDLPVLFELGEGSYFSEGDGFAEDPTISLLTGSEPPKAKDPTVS
# CRX, sequence (O43186 whole entry): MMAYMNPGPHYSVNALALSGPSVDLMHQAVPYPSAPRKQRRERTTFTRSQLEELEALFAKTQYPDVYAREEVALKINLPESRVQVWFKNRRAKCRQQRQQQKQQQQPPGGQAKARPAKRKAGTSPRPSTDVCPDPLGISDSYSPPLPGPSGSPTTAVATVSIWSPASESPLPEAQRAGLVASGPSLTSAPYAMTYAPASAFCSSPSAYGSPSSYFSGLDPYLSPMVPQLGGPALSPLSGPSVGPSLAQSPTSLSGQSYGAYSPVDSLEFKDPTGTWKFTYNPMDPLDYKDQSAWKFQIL
# ETV1, sequence (P50549 whole entry): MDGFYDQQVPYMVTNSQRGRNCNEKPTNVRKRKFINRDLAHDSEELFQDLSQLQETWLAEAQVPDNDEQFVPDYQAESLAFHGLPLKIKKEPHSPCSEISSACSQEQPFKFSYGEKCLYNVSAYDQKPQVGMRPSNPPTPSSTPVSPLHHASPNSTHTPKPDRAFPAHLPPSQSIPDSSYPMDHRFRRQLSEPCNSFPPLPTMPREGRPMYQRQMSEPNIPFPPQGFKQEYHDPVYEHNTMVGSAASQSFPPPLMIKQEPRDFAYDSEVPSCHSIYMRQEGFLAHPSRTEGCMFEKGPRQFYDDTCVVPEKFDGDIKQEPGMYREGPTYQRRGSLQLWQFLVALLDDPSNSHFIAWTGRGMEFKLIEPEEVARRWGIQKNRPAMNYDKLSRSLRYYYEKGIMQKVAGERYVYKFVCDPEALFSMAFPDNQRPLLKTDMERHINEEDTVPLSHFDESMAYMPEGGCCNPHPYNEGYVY
# ETV5, sequence (P41161 whole entry): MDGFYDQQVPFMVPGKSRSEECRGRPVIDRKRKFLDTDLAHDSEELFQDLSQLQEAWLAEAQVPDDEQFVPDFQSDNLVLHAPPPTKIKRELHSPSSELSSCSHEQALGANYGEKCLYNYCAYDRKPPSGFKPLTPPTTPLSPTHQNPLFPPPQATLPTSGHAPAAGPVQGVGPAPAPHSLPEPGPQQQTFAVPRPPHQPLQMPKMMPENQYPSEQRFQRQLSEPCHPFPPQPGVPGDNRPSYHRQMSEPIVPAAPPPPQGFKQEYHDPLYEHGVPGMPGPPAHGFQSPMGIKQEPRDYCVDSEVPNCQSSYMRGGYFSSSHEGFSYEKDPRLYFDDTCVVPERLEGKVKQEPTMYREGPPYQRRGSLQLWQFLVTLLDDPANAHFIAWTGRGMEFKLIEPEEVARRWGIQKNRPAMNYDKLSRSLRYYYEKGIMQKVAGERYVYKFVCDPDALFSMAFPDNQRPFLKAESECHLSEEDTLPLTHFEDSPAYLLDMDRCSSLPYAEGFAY
sequence,measurement,setting,value
ACTTTG,binding signal,FEV,"1.13 fold enrichment (6-mer frequency, TF over GST control)"
same,binding signal,ETV5,"1.3 fold enrichment (6-mer frequency, TF over GST control)"
same,binding signal,HSF1,"1.14 fold enrichment (6-mer frequency, TF over GST control)"
same,binding signal,SPIC,"1.33 fold enrichment (6-mer frequency, TF over GST control)"
same,binding signal,ELF4,"1.29 fold enrichment (6-mer frequency, TF over GST control)"
same,binding signal,ELK4,"1.22 fold enrichment (6-mer frequency, TF over GST control)"
same,binding signal,ETV2,"1.39 fold enrichment (6-mer frequency, TF over GST control)"
same,binding signal,ELF3,"1.28 fold enrichment (6-mer frequency, TF over GST control)"
same,binding signal,CRX,"1.18 fold enrichment (6-mer frequency, TF over GST control)"
same,binding signal,ETV1,"1.21 fold enrichment (6-mer frequency, TF over GST control)"
same,binding signal,ERF,"1.25 fold enrichment (6-mer frequency, TF over GST control)"
same,binding signal,ETV3L,"1.2 fold enrichment (6-mer frequency, TF over GST control)"
same,binding signal,ETS2,"1.18 fold enrichment (6-mer frequency, TF over GST control)"
same,binding signal,SPDEF,"1.14 fold enrichment (6-mer frequency, TF over GST control)"
same,binding signal,ETV7,"1.11 fold enrichment (6-mer frequency, TF over GST control)"
same,binding signal,ELF5,"1.25 fold enrichment (6-mer frequency, TF over GST control)"
same,binding signal,ETV3,"1.42 fold enrichment (6-mer frequency, TF over GST control)"
same,binding signal,ETV6,"1.18 fold enrichment (6-mer frequency, TF over GST control)"
